# Experimental data as given in PubChem BioAssay.
# Active and inactive are the calls of the source.
# Assays:
# [1] = binders of probe aFSTL3 on microarray, primary screen, stem cell growth factor project, biochemical, small-molecule microarray, fluorescence 635/667 (AID 1064); conditions: higher = more signal;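 also: measures binding of the biotinylated anti-FSTL3 antibody to printed compounds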
# [2] = binders from COS7 lysate, DM2A8 probe, primary screen, torsin A project, cell lysate, small-molecule microarray, fluorescence 635/667 (AID 1065); conditions: higher = more signal, COS7 lysate expressing mutant human TOR1A
# [3] = binders of probe aFGF2 on microarray, primary screen, stem cell growth factor project, biochemical, small-molecule microarray, fluorescence 635/667 (AID 1067); conditions: higher = more signal;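 also: measures binding of biotinylated aFGF2 protein to printed compounds on slides; z-score merges feature fluorescence and signal-to-noise across triplicate slides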
# [4] = binders of probe aFGF10 on microarray, primary screen, stem cell growth factor project, biochemical, small-molecule microarray, fluorescence 635/667 (AID 1071); conditions: higher = more signal;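 also: score merges 667 nm spot intensity and signal to noise from triplicate slides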
# [5] = biological target: Neurogenic locus notch homolog protein 2 (Homo sapiens) (UniProt Q04721); assay: Notch2 binders on small-molecule microarrays, primary screen, biochemical, small-molecule microarray, 635 nm fluorescence, stem cell growth factors (AID 1073); conditions: Notch2 binding, higher = more signal
# [6] = biological target: Pro-neuregulin-1, membrane-bound isoform (Homo sapiens) (UniProt Q02297); assay: NRG1 binders on small-molecule microarrays, primary screen, psychiatric disease protein project, biochemical, small-molecule microarray, fluorescence 635/667 (AID 1075); conditions: NRG1 binding, 635 nm fluorescence, higher = more signal;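 also: score combines 667 nm spot fluorescence with signal to noise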
# Pro-neuregulin-1, membrane-bound isoform (Homo sapiens), sequence (Q02297 whole entry, looked up, the tested form may be a part, canonical isoform): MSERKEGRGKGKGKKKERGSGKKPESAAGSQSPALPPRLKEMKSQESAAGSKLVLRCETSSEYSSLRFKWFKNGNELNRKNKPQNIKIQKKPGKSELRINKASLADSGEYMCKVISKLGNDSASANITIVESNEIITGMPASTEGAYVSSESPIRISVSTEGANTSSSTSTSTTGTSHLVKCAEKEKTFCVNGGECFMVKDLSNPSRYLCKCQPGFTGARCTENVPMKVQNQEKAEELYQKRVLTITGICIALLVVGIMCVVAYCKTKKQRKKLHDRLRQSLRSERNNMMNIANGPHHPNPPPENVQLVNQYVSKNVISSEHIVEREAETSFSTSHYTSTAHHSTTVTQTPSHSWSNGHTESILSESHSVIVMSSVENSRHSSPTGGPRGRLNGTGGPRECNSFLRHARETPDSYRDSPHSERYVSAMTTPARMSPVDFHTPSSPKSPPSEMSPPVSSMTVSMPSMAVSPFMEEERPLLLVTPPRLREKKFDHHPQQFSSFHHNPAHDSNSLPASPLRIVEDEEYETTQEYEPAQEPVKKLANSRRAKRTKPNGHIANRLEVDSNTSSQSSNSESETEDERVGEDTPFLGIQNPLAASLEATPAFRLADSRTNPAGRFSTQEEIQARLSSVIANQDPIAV
# [7] = system: Neuregulin-1 EGF-like domain; assay: binders of neuregulin-1 EGF-like domain, primary screen, biochemical, small-molecule microarray, 635 nm fluorescence (AID 1081); conditions: small-molecule microarray binding, higher = more signal;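 also: binding of the protein to compounds printed on small-molecule microarray slides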
# [8] = FRG1 promoter luciferase signal modulators, primary screen, FRG1 inhibition for FSHD, cell-based, C2C12 myotubes, firefly/Renilla luciferase, luminescence (AID 1084); conditions: higher = more signal, called active from +8 up or from −8 down
# [9] = binders of probe aFST on microarray, primary screen, stem cell growth factor project, biochemical, small-molecule microarray, fluorescence 635/667 (AID 1086); conditions: higher = more signal;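 also: score merges 667 nm fluorescence with signal-to-noise of each printed compound spot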
# [10] = binders of probe aHhip on microarray, primary screen, stem cell growth factor project, biochemical, small-molecule microarray, fluorescence 635/667 (AID 1087); conditions: higher = more signal;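 also: score merges spot fluorescence at 667nm with spot signal to noise ratio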
# [11] = system: PRMT1 (protein arginine N-methyltransferase 1); assay: PRMT1 binders on small-molecule microarrays, primary screen, biochemical, small-molecule microarray, 635 nm fluorescence (AID 1088); conditions: small-molecule microarray binding, higher = more signal;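 also: binding of Prmt1 protein to compounds spotted on small-molecule microarray slides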
# [12] = yeast growth modulation, basal conditions, primary screen, YJM789 clinical isolate, OD600, 24 h (AID 1089);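 also: growth of clinical yeast isolate S. cerevisiae YJM 789 seeded 1000 cells per well; test concentration not given here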; conditions: S. cerevisiae YJM789 growth, higher = more signal, called active from +8 up or from −8 down
# [13] = fission yeast growth modulation, primary screen, strain 972, OD600, 24 h, no modulator (AID 1090);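 also: basal condition with compound alone and no growth modifier present; test concentration not given here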; conditions: S. pombe 972 growth, higher = more signal, called active from +8 up or from −8 down
# [14] = S. cerevisiae growth modulation with rapamycin, primary screen, strain BY4716, OD600, 96 h (AID 1091); conditions: higher = more signal, called active from +8 up or from −8 down; also: test concentration not given here
# [15] = biological target: Torsin-1A-interacting protein 2 (Homo sapiens) (UniProt Q8NFQ8); assay: LULL1 binders on small-molecule microarray, primary screen, cell lysate, human LULL1 lysate, 635/667 nm fluorescence (AID 1092); conditions: hLULL1 lysate binding, 635 nm fluorescence, higher = more signal;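 also: probe is lysate of COS7 cells overexpressing human LULL1; score merges per-feature 667 nm fluorescence with signal-to-noise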
# Torsin-1A-interacting protein 2 (Homo sapiens), sequence (Q8NFQ8 whole entry, looked up): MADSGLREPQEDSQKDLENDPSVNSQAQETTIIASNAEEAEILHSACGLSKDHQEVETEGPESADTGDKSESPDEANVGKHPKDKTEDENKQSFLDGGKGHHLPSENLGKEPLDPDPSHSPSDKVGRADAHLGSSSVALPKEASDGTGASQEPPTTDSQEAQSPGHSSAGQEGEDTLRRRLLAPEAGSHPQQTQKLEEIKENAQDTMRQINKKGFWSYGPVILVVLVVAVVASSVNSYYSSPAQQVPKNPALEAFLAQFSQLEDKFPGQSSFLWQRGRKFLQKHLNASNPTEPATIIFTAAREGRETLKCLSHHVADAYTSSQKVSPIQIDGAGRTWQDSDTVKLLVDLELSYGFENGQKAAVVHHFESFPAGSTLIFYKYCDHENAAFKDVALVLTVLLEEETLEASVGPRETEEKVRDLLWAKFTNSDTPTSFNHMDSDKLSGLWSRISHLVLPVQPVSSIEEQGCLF
# [16] = E. coli growth modulation, two-sided OD650, primary screen, E. coli filamentation project, strain DRC41, 24 h (AID 1093); conditions: OD650, 24 h, higher = more signal, called active from +8 up or from −8 down;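 also: MC1000 strain lacking acrAB efflux and sulA so SOS filamentation is blocked; test concentration not given here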
# [17] = small-molecule microarray binders of probe aLefty2, primary screen, biochemical, biotinylated probe, 635/667 nm fluorescence (AID 1094); conditions: higher = more signal;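 also: score merges spot fluorescence near 667 nm with spot signal-to-noise ratio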
# [18] = system: Noggin (protein binding on small-molecule microarray); assay: Noggin binders on small-molecule microarray, primary screen, biochemical, 635/667 nm fluorescence (AID 1095); conditions: 635 nm fluorescence, higher = more signal;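 also: score merges 667 nm feature fluorescence with signal to noise over triplicate slides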
# [19] = biological target: Neurogenic locus notch homolog protein 3 (Homo sapiens) (UniProt Q9UM47); assay: NOTCH3 binders on small-molecule microarray, primary screen, biochemical, 635/667 nm fluorescence (AID 1096); conditions: NOTCH3 binding, 635 nm fluorescence, higher = more signal
# Neurogenic locus notch homolog protein 3 (Homo sapiens), sequence (Q9UM47 whole entry, looked up): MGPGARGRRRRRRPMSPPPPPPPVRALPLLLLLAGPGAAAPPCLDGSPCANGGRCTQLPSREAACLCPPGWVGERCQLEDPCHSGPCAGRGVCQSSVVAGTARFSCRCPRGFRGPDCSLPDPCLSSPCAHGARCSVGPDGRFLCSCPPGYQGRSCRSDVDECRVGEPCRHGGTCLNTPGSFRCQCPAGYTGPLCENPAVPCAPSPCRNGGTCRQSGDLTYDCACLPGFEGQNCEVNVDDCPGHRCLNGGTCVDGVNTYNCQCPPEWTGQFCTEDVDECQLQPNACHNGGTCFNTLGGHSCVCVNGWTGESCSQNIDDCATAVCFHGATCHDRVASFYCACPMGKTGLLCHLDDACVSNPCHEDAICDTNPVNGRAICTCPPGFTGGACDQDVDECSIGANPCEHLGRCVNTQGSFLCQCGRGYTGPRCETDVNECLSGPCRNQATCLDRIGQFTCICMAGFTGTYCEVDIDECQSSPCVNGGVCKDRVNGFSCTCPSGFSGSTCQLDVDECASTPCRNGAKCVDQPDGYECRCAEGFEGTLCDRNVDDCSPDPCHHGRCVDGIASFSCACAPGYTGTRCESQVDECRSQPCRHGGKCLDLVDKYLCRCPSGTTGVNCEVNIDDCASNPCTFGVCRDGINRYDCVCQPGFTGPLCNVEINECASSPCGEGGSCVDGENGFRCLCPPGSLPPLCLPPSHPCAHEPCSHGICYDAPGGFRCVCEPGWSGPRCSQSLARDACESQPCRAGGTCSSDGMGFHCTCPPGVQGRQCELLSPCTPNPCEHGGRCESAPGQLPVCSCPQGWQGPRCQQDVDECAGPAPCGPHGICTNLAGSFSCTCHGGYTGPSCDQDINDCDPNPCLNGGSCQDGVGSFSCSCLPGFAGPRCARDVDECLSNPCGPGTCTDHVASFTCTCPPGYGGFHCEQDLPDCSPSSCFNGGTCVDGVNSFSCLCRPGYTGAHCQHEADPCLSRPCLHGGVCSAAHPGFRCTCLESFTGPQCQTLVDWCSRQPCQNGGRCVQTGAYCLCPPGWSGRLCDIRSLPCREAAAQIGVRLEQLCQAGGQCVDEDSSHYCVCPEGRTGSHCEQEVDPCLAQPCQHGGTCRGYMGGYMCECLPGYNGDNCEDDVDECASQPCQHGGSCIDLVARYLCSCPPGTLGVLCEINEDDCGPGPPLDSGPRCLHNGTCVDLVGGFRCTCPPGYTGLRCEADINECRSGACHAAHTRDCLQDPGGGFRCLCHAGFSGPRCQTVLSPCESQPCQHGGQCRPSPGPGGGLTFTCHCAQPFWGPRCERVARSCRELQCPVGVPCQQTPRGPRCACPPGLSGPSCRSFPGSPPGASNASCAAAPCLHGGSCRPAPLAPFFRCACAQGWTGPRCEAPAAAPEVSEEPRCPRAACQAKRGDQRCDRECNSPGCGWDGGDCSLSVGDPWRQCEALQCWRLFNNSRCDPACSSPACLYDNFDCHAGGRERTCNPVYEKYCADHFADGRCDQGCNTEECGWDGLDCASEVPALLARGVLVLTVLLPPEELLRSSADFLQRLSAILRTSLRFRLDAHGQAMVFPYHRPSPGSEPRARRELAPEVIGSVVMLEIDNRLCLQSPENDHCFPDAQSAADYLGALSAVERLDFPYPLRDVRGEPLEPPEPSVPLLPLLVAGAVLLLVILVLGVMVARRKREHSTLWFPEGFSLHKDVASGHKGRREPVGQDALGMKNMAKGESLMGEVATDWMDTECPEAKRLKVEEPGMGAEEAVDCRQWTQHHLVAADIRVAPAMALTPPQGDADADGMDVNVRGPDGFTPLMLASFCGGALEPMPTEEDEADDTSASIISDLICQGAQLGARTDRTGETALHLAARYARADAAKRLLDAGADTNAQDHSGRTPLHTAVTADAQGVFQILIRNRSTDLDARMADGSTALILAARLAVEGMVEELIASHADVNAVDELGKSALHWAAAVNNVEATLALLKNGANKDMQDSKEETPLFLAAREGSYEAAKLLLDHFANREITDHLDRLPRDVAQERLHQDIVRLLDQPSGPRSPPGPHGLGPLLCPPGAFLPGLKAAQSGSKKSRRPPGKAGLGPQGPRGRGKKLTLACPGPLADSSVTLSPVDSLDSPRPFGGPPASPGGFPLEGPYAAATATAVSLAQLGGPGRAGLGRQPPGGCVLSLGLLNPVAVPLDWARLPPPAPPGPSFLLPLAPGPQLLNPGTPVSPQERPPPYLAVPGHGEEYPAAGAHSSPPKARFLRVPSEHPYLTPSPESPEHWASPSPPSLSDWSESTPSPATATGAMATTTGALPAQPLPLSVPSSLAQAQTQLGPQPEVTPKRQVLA
# [20] = small-molecule microarray binders of probe aEGFR, primary screen, biochemical, biotinylated probe, 635/667 nm fluorescence (AID 1097); conditions: higher = more signal;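 also: probe is a biotinylated anti-EGFR antibody binding compounds printed on slides; score combines fluorescence near 667 nm and signal to noise of each spot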
Structure (SMILES),composite z-score [1],composite z-score [2],composite z-score [3],composite z-score [4],composite z-score [5],composite z-score [6],composite z-score [7],z-score [8],composite z-score [9],composite z-score [10],composite z-score [11],z-score [12],z-score [13],z-score [14],composite z-score [15],z-score [16],composite z-score [17],composite z-score [18],composite z-score [19],composite z-score [20]
CN(C)CCCNC(=O)[C@@]1(Cc2ccccc2I)c2ccccc2C(=O)N(Cc2ccccc2C(F)(F)F)[C@H]1c1ccc(CO)cc1,0.459,-1.14,-0.22,-0.935,-0.936,1.74,1.23,-1.1 (inactive),-0.309,-0.0645,1.05,-0.0554 (inactive),-19.8 (active),-2.58 (inactive),3.45,-0.971 (inactive),-0.16,-1.16,-0.848,-0.295
CCOC(=O)[C@H]1C/C=C/C[C@H](C(=O)OCC)C(=O)O[C@H]2[C@@H](OC)O[C@H](CO)[C@@H](OC(=O)Nc3ccc4c(c3)OCO4)[C@@H]2OC1=O,-0.267,0.451,0.0302,0.718,0.235,1.5,1.25,0.891 (inactive),0.0008,-0.212,0.921,1.12 (inactive),0.079 (inactive),6.03 (inactive),2.35,1.59 (inactive),-0.0238,-0.259,0.145,-0.071
COCCOC(=O)N1C(=O)[C@@]2(c3cc(C#CCC(C(=O)OC)C(=O)OC)ccc31)[C@H](c1ccccc1OCCO)N1[C@H](c3ccccc3)[C@H](c3ccccc3)OC(=O)[C@H]1[C@@H]2C(N)=O,-0.0037,0.532,0.0495,1.17,0.923,1.42,1.21,-0.885 (inactive),0.0716,0.107,1.17,1.47 (inactive),0.951 (inactive),4.79 (inactive),2.74,1.12 (inactive),0.0074,0.726,1.1,-0.0346
COc1ccc(C(O)C2C=CC3C(=O)N(c4ccccc4)C(=O)C3N2Nc2ccc([N+](=O)[O-])cc2)cc1OCc1ccccc1 (stereo not given),2,-0.14,0.649,1.06,1.29,2.06,1.26,0.565 (inactive),2.36,1.2,0.923,-0.225 (inactive),1.57 (inactive),0.989 (inactive),2.72,-1.29 (inactive),1.25,0.322,1.11,0.852
O=C1OCCC/C=C\[C@H]2OC34C=CCN(Cn5nnc6ccccc65)C(=O)[C@H]3N(CCCCCO)C(=O)[C@@H]4C12 (stereo not given in full),0.0227,-0.126,-0.145,-0.821,-0.919,0.865,0.443,0.406 (inactive),-0.666,-0.206,-1.29,-0.401 (inactive),-0.745 (inactive),-1.83 (inactive),1.04,0.498 (inactive),-0.114,-0.808,-0.0037,-0.174
CC(=O)Nc1cc(Br)ccc1C(=O)O,-0.135,-0.387,0.0308,0.239,0.425,0.541,0.748,0.466 (inactive),0.353,-0.221,0.183,-0.0103 (inactive),0.331 (inactive),0.178 (inactive),1.33,-0.18 (inactive),-0.0006,0.201,0.482,-0.156
O=C1c2ccccc2[C@@]2(Cc3ccccc3N(Cc3ccccc3)C2=O)[C@H](c2ccc(CO)cc2)N1C1CCCCC1,-0.382,-0.832,-0.152,-0.0341,-0.203,0.662,1.37,-0.0414 (inactive),-0.244,-0.201,1.21,-0.676 (inactive),1.1 (inactive),-0.619 (inactive),0.525,-0.0011 (inactive),-0.239,0.61,0.269,-0.2
COc1ccc([Si](C)(C)[C@@H]2[C@@H](CCn3cc([C@H](O)c4ccccc4)nn3)O[C@]3(C(=O)N(Cc4ccc(N5C(=O)c6cccc7cccc5c67)cc4)c4ccccc43)[C@H]2C)cc1,0.428,0.174,-0.162,-0.16,-0.574,0.569,0.594,-0.353 (inactive),-0.587,-0.199,0.534,0.316 (inactive),-0.197 (inactive),1.64 (inactive),1,1.05 (inactive),-0.0237,-0.345,0.0481,-0.217
COC(=O)[C@@]1(Cc2ccc(OC)cc2)[C@H]2c3cc(C(=O)N4CCCC4)n(CCc4c[nH]c5cc(F)ccc45)c3C[C@H]2CN1C(=O)c1ccccc1,0.785,0.209,0.0181,0.71,1.76,2.12,1.18,-0.87 (inactive),2.35,0.28,1.09,0.548 (inactive),1.2 (inactive),1.75 (inactive),3.54,0.332 (inactive),0.776,0.103,1.08,0.103
COCCOC(=O)N1C(=O)[C@@]2(c3cc(C#CCCO)ccc31)[C@H](c1ccccc1OCCO)N1[C@H](c3ccccc3)[C@H](c3ccccc3)OC(=O)[C@H]1[C@@H]2C(=O)N1CCN(c2ncccn2)CC1,0.546,-0.481,0.0763,0.949,1.55,1.66,1.26,-1.54 (inactive),1.4,0.463,1.54,1.24 (inactive),1.08 (inactive),3.94 (inactive),2.32,-0.27 (inactive),0.571,0.725,1.03,0.339
